The source made the active and inactive calls. Calls come from the whole dose curve.
biological target: Glucocorticoid receptor (Homo sapiens) (UniProt P04150); experiment: GR-EFC Redistribution (AID 451); settings: CHO-K1 GR-EFC translocation, beta-gal luminescence, 2 h
Source text: NIH Molecular Libraries Screening Centers Network [MLSCN]
NIH Chemical Genomics Center [NCGC]
The glucocorticoid receptor (GR) is a cytoplasmic receptor that belongs to the nuclear receptor family of ligand-dependent transcription factors. Upon glucocorticoid binding to its receptor, the glucocorticoid-GR complex translocates into the nucleus, where it binds as a dimer to specific DNA sequences (glucocorticoid response elements), enhancing or suppressing transcription of a wide variety of glucocorticoid-responsive genes. In addition to their important roles in normal physiology and metabolism, glucocorticoids are administered exogenously as treatments for a wide variety of allergic, autoimmune, and neoplastic conditions. Identification of compounds that modulate aspects of GR signalling would be useful in dissecting glucocorticoid response pathways as well as developing GR modulators with more targeted clinical effects.
Traditionally, GR modulators have been identified using receptor binding or direct transactivation assays. However, assays for glucocorticoid-dependent nuclear translocation can also be used to screen for compounds affecting GR signaling.
Immunocytochemical staining has been used to assay for GR translocation, but is not suitable for high throughout screening due to the multiple reagent addition and wash steps required. Recently, a novel cell-based GR assay in Enzyme Fragment Complementation (EFC) format was developed by DiscoveRx (Fremont, CA). The assay uses EFC of b-galactosidase (b-gal) as an indicator of GR-translocation in engineered CHO-K1 biosensor cells. The enzyme acceptor (EA) fragment of b-gal resides in the nucleus , as designed through the use of a proprietary set of sequence additions and modifications. The small peptide enzyme donor (ED) fragment of b-gal is fused directly to the C-terminus of GR, and is localized in the cytoplasm is the absence of receptor signaling. Upon binding to a GR ligand, the complex translocates to the nucleus, where intact enzyme activity is restored by complementation and b-gal activity is detected. We optimized this GR-EFC assay in homogenous 1536-well plate assay format for high throughput screening.
NCGC Assay Protocol Summary:
CHO-K1 cells stably expressing NLS-enzyme acceptor fragment (EA) of b-gal and GR-enzyme donor (ED) fragment of b-gal were maintained in F12 medium (Invitrogen, Carlsbad, CA) at 37 Celsius degrees under a humidified atmosphere containing 5% CO2 and 95% air. The medium contained 10% FBS, 2 mM L-glutamine, 50 U/ml penicillin 50 ug/ml streptomycin, and 250 ug/ml hygromycin and 500 ug/ml G418 (Invitrogen).
GR-translocation was measured beta-gal enzyme activity using the PathHunter Detection Kit containing cell membrane permeablizing reagent and beta-gal substrate (DiscoveRx, Fremont, CA). All compounds were screened as titrations from 0.6 nM to 46 uM final concentration. The assay was performed in 1536-well format as follows:
5 uL cell suspension (1,000 cells)/well
Incubation at 37 Celsius degrees for two hours
1.25 uL 1X detection buffer from the kit supplied by DiscoveRx
Incubation at room temperature for one hour
Read plate in luminescence mode in ViewLux plate reader (PerkinElmer)
Keywords: NIH Roadmap, MLSCN, MLI, MLSMR, GR-EFC, GREFC, qHTS, NCGC
Potency is the fitted concentration of half-maximal effect.

Sequence of Glucocorticoid receptor (Homo sapiens) (P04150 whole entry, looked up): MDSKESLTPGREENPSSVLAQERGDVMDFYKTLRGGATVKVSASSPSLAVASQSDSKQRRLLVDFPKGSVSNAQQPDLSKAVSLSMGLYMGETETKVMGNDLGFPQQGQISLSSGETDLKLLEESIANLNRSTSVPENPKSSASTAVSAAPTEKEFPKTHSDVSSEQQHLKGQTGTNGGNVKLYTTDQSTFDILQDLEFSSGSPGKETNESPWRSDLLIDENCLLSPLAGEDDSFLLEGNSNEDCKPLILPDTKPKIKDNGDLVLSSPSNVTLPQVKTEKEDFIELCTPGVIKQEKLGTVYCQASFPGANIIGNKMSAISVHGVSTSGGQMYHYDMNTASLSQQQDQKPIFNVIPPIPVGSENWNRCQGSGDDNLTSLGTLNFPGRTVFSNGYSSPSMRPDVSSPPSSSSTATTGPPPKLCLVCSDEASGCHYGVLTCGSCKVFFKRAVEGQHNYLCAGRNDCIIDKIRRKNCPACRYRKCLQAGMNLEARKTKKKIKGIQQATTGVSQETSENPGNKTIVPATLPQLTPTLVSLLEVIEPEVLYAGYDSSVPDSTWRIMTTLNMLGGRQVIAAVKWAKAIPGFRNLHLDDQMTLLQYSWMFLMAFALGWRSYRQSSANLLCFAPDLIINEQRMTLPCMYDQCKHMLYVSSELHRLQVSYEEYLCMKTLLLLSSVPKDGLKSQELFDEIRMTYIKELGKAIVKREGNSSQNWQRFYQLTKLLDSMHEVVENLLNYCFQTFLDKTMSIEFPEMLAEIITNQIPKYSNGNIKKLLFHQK

Potency, inactive:
COc1ccccc1CNc1ncnc2ccc(-c3ccc(C(=O)N(C)C)cc3)cc12 > 46 µM, COc1ccc2[nH]cc(CCNc3ncncc3-c3ccccc3Cl)c2c1 > 46 µM, Cc1cc(N)c2ccccc2[n+]1CCCCCCCCCCCCCC[n+]1c(C)cc(N)c2ccccc21 > 46 µM, COc1cccc(-c2nc(N(C)C)c3ccccc3n2)c1 > 46 µM, CN(C)c1ncc2nc(CCc3ccccc3)c(=O)n(Cc3cccs3)c2n1 > 46 µM, CCNc1ncc2nc(CCc3ccccc3)c(=O)n(Cc3cccc(OC)c3)c2n1 > 46 µM, CC(=O)N1CCC2(CCCN(c3ccc(-c4ccccc4)cc3)C2)CC1 > 46 µM, O=c1c(-c2ccccc2)nc2cnc(N3CCOCC3)nc2n1CCc1ccccc1 > 46 µM, CCNc1ncc2nc(-c3cccs3)c(=O)n(CCC#N)c2n1 > 46 µM, COCCn1c(=O)c(CCc2ccccc2)nc2cnc(OCc3ccccc3)nc21 > 46 µM, COc1cccc(Cn2c(=O)c(CCc3ccccc3)nc3cnc(N4CCN(C)CC4)nc32)c1 > 46 µM, Cc1cccc(CNc2ncncc2-c2ccccc2C)c1 > 46 µM, Cc1nc2cnc(N3CCOCC3)nc2n(CCc2ccccc2)c1=O > 46 µM, Cc1cnc(CNc2ncnc3ccc(-c4ccccc4Cl)cc23)cn1 > 46 µM, CC(C)C[C@H](N)CSSC[C@@H](N)CC(C)C > 46 µM, COc1ccccc1CNc1ncncc1-c1ccc2c(c1)OCO2 > 46 µM, COCCn1c(=O)c(-c2cccc(C#N)c2)nc2cnc(Oc3cccc(Cl)c3)nc21 > 46 µM, O=C1C=C(NCCc2cc(Br)c(O)c(Br)c2)C(=O)c2ncccc21 > 9.22 µM, COc1ccc2[nH]cc(CCNc3cc(-c4ccccc4OC)ncn3)c2c1 > 46 µM, Cc1noc(C)c1-c1nc(N2CCN(C)CC2)c2ccccc2n1 > 46 µM, COc1ccc(-c2nc3cnc(N4CCOCC4)nc3n(-c3ccc(OC)cc3)c2=O)cc1 > 46 µM, COc1ccc2[nH]cc(CCNc3ncncc3-c3cccc(C#N)c3)c2c1 > 46 µM, Clc1ccccc1NN(Cc1ccncc1)c1ccccc1Cl > 9.22 µM, COCCn1c(=O)c(-c2cccs2)nc2cnc(N3CCNCC3)nc21 > 46 µM, CN1CCN(c2ncc3nc(CCc4ccccc4)c(=O)n(Cc4cccs4)c3n2)CC1 > 46 µM, CN(C)C(=O)c1ccc(-c2cc(NCc3ccccc3)ncn2)cc1 > 46 µM, COc1ccc2[nH]cc(CCNc3ncnc4ccc(-c5ccccc5OC)cc34)c2c1 > 46 µM, CC(C)=CCC1=C(OCC(=O)O)C(=O)c2ccccc2C1=O > 9.22 µM, Cn1c(=O)c(-c2ccccc2)nc2cnc(N3CCOCC3)nc21 > 46 µM, Clc1ccccc1-c1nc(-n2ccnc2)c2ccccc2n1 > 46 µM, O=C(c1ccco1)N1CCC2(CC1)CN(c1cccc(-c3ccccc3)c1)C2 > 46 µM, O=c1c(-c2ccccc2)nc2cncnc2n1Cc1ccccc1 > 46 µM, Cc1nc2cnc(Oc3cccc(Cl)c3)nc2n(Cc2ccc(F)cc2)c1=O > 46 µM, CN1CCN(c2ncc3nc(-c4cn(C)c5ccccc45)c(=O)n(C[C@H]4CCCO4)c3n2)CC1 > 46 µM, COCCn1c(=O)c(-c2cccs2)nc2cnc(Oc3ccccc3)nc21 > 46 µM, CN1CCN(c2ncc3nc(-c4cccc(C#N)c4)c(=O)n(CCc4ccccc4)c3n2)CC1 > 46 µM, COc1ncc2nc(CCc3ccccc3)c(=O)n(-c3ccccc3)c2n1 > 46 µM, CN(C)c1ncc2nc(-c3ccccc3)c(=O)n(C)c2n1 > 46 µM, CN(C)c1nc(-c2ccc3c(c2)OCO3)nc2ccccc12 > 46 µM, O=c1c(CCc2ccccc2)nc2cnc(Oc3ccccc3)nc2n1C1CC1 > 46 µM

Reference: PubChem BioAssay (NCATS)
